From PubChem BioAssay (NCATS) come the findings set out here.

Inconclusive results are not listed. Values without a mark were called inactive. Activity calls are given as the source filed them. Calls follow the shape of the dose curve; as a rule, active = well fitted curve in the direction sought with a large enough effect; inconclusive = small, poorly fitted or top-dose-only effect, or another doubt; inactive = no such curve, though single readings can be large; an effect the other way counts as inactive or inconclusive.

Experiment [1] is described as follows: Quantitative High-Throughput drug screen in 47 multiple myeloma cell lines against the NCATS MIPE library collection: KMS12BM_JCRB cell viability assay (AID 1918971). Also: nearly all actives have a fitted effect of over 35% in size. The essentials: (§1)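 Viability readout: CellTiter-Glo luminescence following 5 min room-temperature incubation with reagent. Prior exposure: 48 h, 37C, humidified 5% CO2, 500 cells per well.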
A short description of experiment [2]: Quantitative High-Throughput drug screen in 47 multiple myeloma cell lines against the NCATS MIPE library collection: KMS20_JCRB cell viability assay (AID 1918973). Also: nearly all actives have a fitted effect of over 45% in size. The essentials: (§2)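 CellTiter-Glo ATP luminescence gave viability after 48 h compound treatment at 37C of 500 multiple myeloma cells per well. Normalisation used DMSO-only wells as 100% and media-only wells as 0% viability; primary qHTS of approved and investigational drugs.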

A short description of experiment [3]: Quantitative High-Throughput drug screen in 47 multiple myeloma cell lines against the NCATS MIPE library collection: KMS21BM_JCRB cell viability assay (AID 1918974). Particulars: ATP luminescence, 48 h; viability: at 45.8 µM (top of the series) unless noted. The essentials:
as §2

The nature of experiment [4]: Quantitative High-Throughput drug screen in 47 multiple myeloma cell lines against the NCATS MIPE library collection: OPM1_PLB cell viability assay (AID 1918989). Also: nearly all actives have a fitted effect of over 40% in size. A digest of the protocol: (§3)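 MIPE 4.0 approved/investigational drugs; 500 cells/well; 48 h 37 °C humidified 5% CO2; CTG luminescence readout; DMSO = 100%, media = 0% viability.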
The nature of experiment [5]: Quantitative High-Throughput drug screen in 47 multiple myeloma cell lines against the NCATS MIPE library collection: SKMM1_PLB cell viability assay (AID 1919863). Also: nearly all actives have a fitted effect of over 35% in size. Particulars: SKMM1 myeloma viability, CellTiter-Glo ATP, 48 h; viability: active compounds read low. The essentials:
as §3

Experiment [6] in a line: Quantitative High-Throughput drug screen in 47 multiple myeloma cell lines against the NCATS MIPE library collection: KMS26_JCRB cell viability assay (AID 1918975). Also: nearly all actives have a fitted effect of over 45% in size. A digest of the protocol:
as §1

A short description of experiment [7]: Quantitative High-Throughput drug screen in 47 multiple myeloma cell lines against the NCATS MIPE library collection: MMM1_PLB cell viability assay (AID 1918976). Also: nearly all actives have a fitted effect of over 35% in size. The essentials: as §3
Experiment [8] in a line: Quantitative High-Throughput drug screen in 47 multiple myeloma cell lines against the NCATS MIPE library collection: MOLP8_DSMZ cell viability assay (AID 1918977). Also: nearly all actives have a fitted effect of over 45% in size. A digest of the protocol:
as §3

Experiment [9] is described as follows: Quantitative High-Throughput drug screen in 47 multiple myeloma cell lines against the NCATS MIPE library collection: OCIMY1_PLB cell viability assay (AID 1918979). Also: nearly all actives have a fitted effect of over 35% in size. The essentials:
as §3

Experiment [10] can be described thus: Quantitative High-Throughput drug screen in 47 multiple myeloma cell lines against the NCATS MIPE library collection: MM1S_ATCC cell viability assay (AID 1918980). Also: nearly all actives have a fitted effect of over 45% in size. A digest of the protocol: as §3
Experiment [11] can be described thus: Quantitative High-Throughput drug screen in 47 multiple myeloma cell lines against the NCATS MIPE library collection: MM1R_ATCC cell viability assay (AID 1918981). Also: nearly all actives have a fitted effect of over 35% in size. The essentials:
as §3

The nature of experiment [12]: Quantitative High-Throughput drug screen in 47 multiple myeloma cell lines against the NCATS MIPE library collection: KMS28PE_JCRB cell viability assay (AID 1918983). Also: nearly all actives have a fitted effect of over 35% in size. A digest of the protocol: as §3
Experiment [13] in a line: Quantitative High-Throughput drug screen in 47 multiple myeloma cell lines against the NCATS MIPE library collection: L363_DSMZ cell viability assay (AID 1918984). Also: nearly all actives have a fitted effect of over 40% in size. The essentials:
as §3

The nature of experiment [14]: Quantitative High-Throughput drug screen in 47 multiple myeloma cell lines against the NCATS MIPE library collection: KMS34_JCRB cell viability assay (AID 1918985). Also: nearly all actives have a fitted effect of over 40% in size. The essentials:
as §3

Experiment [15] can be described thus: Quantitative High-Throughput drug screen in 47 multiple myeloma cell lines against the NCATS MIPE library collection: OCIMY5_PLB cell viability assay (AID 1918988). Also: nearly all actives have a fitted effect of over 65% in size. The essentials: as §3
Experiment [16] is described as follows: Quantitative High-Throughput drug screen in 47 multiple myeloma cell lines against the NCATS MIPE library collection: U266_ATCC cell viability assay (AID 1919864). Also: nearly all actives have a fitted effect of over 35% in size. A digest of the protocol:
as §3

A short description of experiment [17]: Quantitative High-Throughput drug screen in 47 multiple myeloma cell lines against the NCATS MIPE library collection: OCIMY7_PLB cell viability assay (AID 1918987). Also: nearly all actives have a fitted effect of over 65% in size. Particulars: OCI-MY7 myeloma viability, CellTiter-Glo ATP, 48 h; viability (% of DMSO): at 45.8 µM (top of the series). A digest of the protocol: as §3
Background: Cellular ATP, detected with luciferase, serves as a proxy for viable cell number.

A short description of experiment [18]: Quantitative High-Throughput drug screen in 47 multiple myeloma cell lines against the NCATS MIPE library collection: NCIH929_DSMZ cell viability assay (AID 1918978). Also: nearly all actives have a fitted effect of over 35% in size. The essentials:
as §3

Experiment [19] is described as follows: Quantitative High-Throughput drug screen in 47 multiple myeloma cell lines against the NCATS MIPE library collection: KMS12PE_JCRB cell viability assay (AID 1918972). Also: nearly all actives have a fitted effect of over 30% in size. A digest of the protocol:
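Approved and investigational drugs from MIPE 4.0 were added by pin tool to 500 cells per well. After 48 hours at 37C, ATP-based CellTiter-Glo luminescence indicated remaining viability.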

The nature of experiment [20]: Quantitative High-Throughput drug screen in 47 multiple myeloma cell lines against the NCATS MIPE library collection: LP1_DSMZ cell viability assay (AID 1918982). Also: nearly all actives have a fitted effect of over 35% in size. A digest of the protocol: as §3
Potency is read from the fitted curve at half-maximal effect.

The term viability denotes a read-out of living cells in per cent, often relative to untreated cells. As to `CO[C@H]1C[C@@H]2CC[C@@H](C)[C@@](O)(O2)C(=O)C(=O)N2CCCC[C@@H]2C(=O)O[C@H]([C@H](C)C[C@@H]2CC[C@H](OCCO)[C@H](OC)C2)CC(=O)[C@H](C)C=C(C)[C@@H](O)[C@@H](OC)C(=O)[C@H](C)C[C@H](C)C=CC=CC=C1C`, the Potency in [1] was 4.18 µM (active); in experiment [2], 3.72 µM (active); in [3], 7.43 µM (active); in experiment [4], 1.05 µM (active). For the same compound, in experiment [5], the viability was 66.8%.

With `COc1cc2ncnc(Nc3ccc(F)c(Cl)c3)c2cc1OCCCN1CCOCC1`, the Potency is 34 µM (active) in [1]; 3.4 µM (active) in [2]; 38.2 µM (active) in [6]; 54 µM (active) in experiment [7]; 48.1 µM (active) in experiment [8]; 48.1 µM (active) in [9]. The Potency in experiment [10] is 3.03 µM (active); in [11], 21.5 µM (active); in experiment [12], 42.9 µM (active); in experiment [13], 8.55 µM (active); in experiment [14], 42.9 µM (active); in experiment [15], 2.15 µM (active). Also, the Potency in experiment [4] was 4.29 µM (active); in experiment [5], 67.9 µM (active); in experiment [16], 30.3 µM (active).

In the case of `Cc1ccc(/C=N/NC(=O)c2ccccc2Oc2ccccc2)o1`, the Potency is 23.5 µM (active) in experiment [1]; 16.6 µM (active) in experiment [2]; 18.7 µM (active) in experiment [10]; 16.6 µM (active) in experiment [17]; 16.6 µM (active) in experiment [15]. Also, the Potency result in experiment [9] and in [13] was “inactive” each time.

Regarding `CC[C@]1(O)C[C@@H]2CN(CCc3c([nH]c4ccccc34)[C@@](C(=O)OC)(c3cc4c(cc3OC)N(C=O)[C@@H]3C45CCN4CC=C[C@](CC)([C@H]45)[C@@H](OC(C)=O)[C@]3(O)C(=O)OC)C2)C1` (stereo partly specified), the Potency is 18.7 µM (active) in [1]; 23.5 µM (active) in [6]; 10.5 µM (active) in [7]; 26.4 µM (active) in experiment [9]; 18.7 µM (active) in experiment [10]; 20.9 µM (active) in experiment [11]. The Potency was 23.5 µM (active) in experiment [12]; 23.5 µM (active) in experiment [14]; 9.35 µM (active) in [17]; 20.9 µM (active) in [15]; 20.9 µM (active) in experiment [5]; 23.5 µM (active) in [16]. Besides, the Potency entry in experiment [13] is “inactive”.

For the compound `O=c1c(-c2ccc(O)cc2)coc2cc(O[C@@H]3O[C@H](CO)[C@H](O)[C@H](O)[C@H]3O)ccc12`, the Potency result in experiment [1], in [6], in experiment [18], in experiment [9], in experiment [10] and in experiment [12] was “inactive” throughout. The Potency result in experiment [13], in experiment [14] and in experiment [4] was “inactive” throughout. The viability in experiment [5] is 171%.

Regarding `COc1ccc(C2CC(c3ccccc3)=NN2c2ccc(S(N)(=O)=O)cc2)cc1` (stereo unspecified), the Potency in experiment [1] is 18.7 µM (active); in experiment [10], 23.5 µM (active); in experiment [11], 16.6 µM (active); in experiment [13] it was 16.6 µM (active); in experiment [4], 20.9 µM (active). Also, the Potency entry in [12] is “inactive”.

On to `Cn1c(N2CCCCS2(=O)=O)nc(C(=O)NCc2ccc(F)cc2)c(O)c1=O`, for which the Potency in experiment [19] is 20.9 µM (active). For the same compound, the Potency entry in [2], in experiment [18], in [9], in experiment [10], in experiment [11] and in experiment [12] was “inactive” each time. Moreover, the Potency entry in [14] and in [4] was “inactive” in each case. Further, the viability in [5] is 112%.

With `c1ccc2c(-c3cnn4cc(-c5ccc(N6CCNCC6)cc5)cnc34)ccnc2c1`, the Potency was 14.8 µM (active) in experiment [1], 9.35 µM (active) in [5] and 8.33 µM (active) in experiment [16].

Turning to `O=c1c(O)c(-c2ccc(O)cc2)oc2cc(O)cc(O)c12`, the Potency is 16.6 µM (active) in experiment [19]; 14.8 µM (active) in experiment [2]; 5.9 µM (active) in experiment [3]; 9.35 µM (active) in experiment [18]; 18.7 µM (active) in experiment [10]; 14.8 µM (active) in [17]. Moreover, in experiment [15], the Potency was 26.4 µM (active). The Potency entry in experiment [9] and in experiment [14] was “inactive” in each case.

Take `CC(C)(C(=O)NCC(F)(F)C(F)(F)F)C(=O)N[C@@H]1C(=O)Nc2ccccc2-c2ccccc21`: the Potency result in experiment [1], in [9], in [20], in [12], in [14] and in [15] was “inactive” throughout. Also, the Potency in experiment [18] is 16.6 µM (active); in experiment [10] it was 13.2 µM (active); in experiment [13], 3.72 µM (active). Besides, the viability in experiment [5] is 128%.

For the compound `CN1[C@@H]2CCC[C@@H]1CC(NC(=O)c1nn(C)c3ccccc13)C2` (stereo partly specified), the Potency result in experiment [1], in experiment [18], in [10], in [11], in experiment [20] and in [12] was “inactive” each time. Moreover, the Potency result in experiment [13], in experiment [14], in experiment [15] and in [4] was “inactive” each time. Also, the viability in experiment [5] was 111%.

Regarding `CN1CCN(CCOc2cc(OC3CCOCC3)c3c(Nc4c(Cl)ccc5c4OCO5)ncnc3c2)CC1`, the Potency in [19] was 14.8 µM (active); in experiment [2], 8.33 µM (active); in [3], 1.87 µM (active); in experiment [8], 16.6 µM (active); in experiment [18], 18.7 µM (active); in experiment [13] it was 14.8 µM (active). The Potency was 18.7 µM (active) in experiment [17], 18.7 µM (active) in [15] and 20.9 µM (active) in experiment [4]. The Potency result in [9] is “inactive”.

As for `O=C(O)C(O)Cc1ccc(O)c(O)c1` (stereo unspecified), the Potency entry in experiment [19] and in [13] was “inactive” each time. The Potency in experiment [3] was 0.0083 µM (active); in experiment [6], 20.9 µM (active); in experiment [7], 5.26 µM (active); in experiment [10], 16.6 µM (active); in experiment [11], 20.9 µM (active); in experiment [12], 23.5 µM (active). Besides, the Potency in experiment [14] was 18.7 µM (active); in [15], 23.5 µM (active); in experiment [5] it was 11.8 µM (active); in [16], 26.4 µM (active).

Regarding `OC[C@H]1O[C@@H](Oc2cc(O)cc(C=Cc3ccc(O)cc3)c2)[C@H](O)[C@@H](O)[C@H]1O`, the Potency entry in [1], in [6], in [8], in experiment [11], in experiment [12] and in [14] was “inactive” each time. Moreover, in [16], the Potency entry was “inactive”. Moreover, the Potency in [15] was 9.35 µM (active).

On to `NC(=O)c1cnc(-c2ccc(C3(N)CCC3)cc2)c(-c2ccccc2)c1`, for which the Potency is 8.33 µM (active) in [1]; 0.743 µM (active) in experiment [7]; 1.48 µM (active) in experiment [18]; 7.43 µM (active) in experiment [11]; 2.64 µM (active) in experiment [20]; 0.332 µM (active) in experiment [12]. For the same compound, the results for the Potency in [17] and in experiment [15] were 1.87 µM (active) and 0.187 µM (active), respectively.

On to `NC(=O)[C@@H](CCC(F)(F)F)N(Cc1ccc(-c2ncon2)cc1F)S(=O)(=O)c1ccc(Cl)cc1`, for which the Potency in experiment [1] is 18.7 µM (active); in experiment [7], 26.4 µM (active); in experiment [10], 16.6 µM (active); in experiment [15] it was 23.5 µM (active); in experiment [4], 20.9 µM (active); in experiment [5], 0.187 µM (active). The Potency entry in experiment [6], in experiment [9] and in experiment [11] was “inactive” throughout.
